# Bioassay records (PubChem BioAssay)
# TDP1 cell noCPT: qHTS for Inhibitors of human tyrosyl-DNA phosphodiesterase 1 (TDP1): qHTS in cells in absence of CPT. AID 686978, 2013. Potency, µM (top dose mostly 46.2 µM), for the others: at the highest dose activity change, negative = growth inhibition, usual class: inhibitors. 420,000 compounds, 15% hits. DT40 Tdp1-/- hTDP1 cells, no CPT, ATP luminescence, 48 h; note: potency is the fitted concentration of half-maximal effect; nearly all actives have a fitted effect of over 55% in size
#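 Readout: luminescence from CellTiter-Glo after 30 min in the dark at RT. Cells: DT40 Tdp1-/- with stable hTDP1, 400/well. Exposure: compounds alone, ≥48 hr, 37 °C.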
# HT1080 IDH1KD tx: HT-1080 IDH1 knockdown cell toxicity (counter line); 360,000 compounds, 2% hits; HT-1080 IDH1 knockdown viability, ATP luminescence, 48 h; AID 686971; Potency, µM (series often up to 46.1 µM), for inactives: at the highest dose activity, negative = toxicity, actives largely listed as cytotoxic;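 note: potency is the fitted concentration of half-maximal effect; 0% = DMSO wells and -100% = cell-free medium wells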
#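 Knockdown cells (IDH1KD HT-1080) received compounds 2 h after plating at 750 cells/well and were kept 48 h at 37 °C in 5% FBS RPMI. A CellTiter-Glo luminescence read gave % activity for curve fitting.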
# TDP1 cell CPT: DT40-hTDP1 cell growth loss with CPT; chicken DT40 Tdp1-/-;hTDP1 cells + 20 nM CPT, ATP luminescence, 48 h; 420,000 compounds, 12% hits; Potency, µM (top dose mostly 46.2 µM), for the others: at the highest dose activity change, negative = growth inhibition, usual class: inhibitors; note: potency is the fitted concentration of half-maximal effect; nearly all actives have a fitted effect of over 55% in size
#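 Cell growth measured by CellTiter-Glo luminescence after a minimum 48 h, 37 C compound exposure with 20 nM CPT in Tdp1-knockout DT40 cells stably expressing hTDP1, seeded 400/well; qHTS titration format.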
# HT1080-NT tox: kills 2HG-producing HT-1080-NT fibrosarcoma cells; HT-1080-NT fibrosarcoma viability, CellTiter-Glo ATP luminescence, 48 h; Potency, µM (titrated, usually from 46.1 µM), for the others: at the top dose activity, negative = less viability, hits mostly cytotoxic; 360,000 compounds, 1.6% hits; AID 686970;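 note: NT is the 2HG producing partner of a matched IDH1 knockdown line; potency is the fitted concentration of half-maximal effect; 0% = DMSO-treated cells and -100% = media-only wells without cells; nearly all actives have a fitted effect of over 55% in size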
#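 A 48-hour cytotoxicity screen used HT-1080-NT cells plated 2 hours before compound delivery. ATP-based CellTiter-Glo luminescence measured viability, normalized to DMSO and no-cell controls.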
# IL1B secr inh: inhibitors of inflammasome signaling (IL-1 beta secretion); THP-1 LPS/ATP IL-1B secretion, AlphaLISA, 16 h; hits give low values; activity change, % at 57.5 µM; 360,000 compounds, 4.7% hits; AID 743279; in the data active = activity change below about -50%; inconclusive = mostly about -30% to -49%
#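 THP-1 cells pretreated 1 hr with compounds (up to 57.5 uM final), then stimulated with LPS (250 ng/mL final) plus ATP (1.25 mM final); secreted IL-1B measured by AlphaLISA after 16 hr, decreased signal indicating inhibition.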
# * hit, by the source's call; i = inactive; u = inconclusive; x = no result shown; [ ] = remark or other dose. The list is not random: actives were taken first. Their share in the collection is about 19%. Unless noted, calls come from the whole dose curve; as a rule, active = well fitted curve in the direction sought with a large enough effect; inconclusive = small, poorly fitted or top-dose-only effect, or another doubt; inactive = no such curve, though single readings can be large; an effect the other way counts as inactive or inconclusive. Unless noted, % is set by controls: 0 for no effect and ±100 for the full control effect.
SMILES,TDP1 cell noCPT,HT1080 IDH1KD tx,TDP1 cell CPT,HT1080-NT tox,IL1B secr inh
COc1ccc(Cl)cc1S(=O)(=O)Nc1ncn[nH]1,-16%,5%,-13%,2%,-8
COCCNC(=O)Nc1ccc2nc(-c3cccs3)c(-c3cccs3)nc2c1,u,-2%,u,-4%,-54*
Cc1ccc(Nc2c([N+](=O)[O-])ccc3nonc23)c(C)c1,0%,3%,22%,8%,3
CN(Cc1ccccc1)C(=S)NC(=O)c1ccc(-c2ccccc2)cc1,4.6µM*,u,4.6µM*,-25%,-8
O=S(=O)(Nc1ccccc1N1CCCC1)c1ccccc1C(F)(F)F,21µM*,-4%,21µM*,1%,36
CC(=O)Nc1ccc(NCc2nnc3n2CCCCC3)cc1,-2%,x,1%,x,x
COc1cccc(-c2nc(CS(=O)CC(=O)NC3CCCCC3)c(C)o2)c1 (configuration not stated),-22%,3%,3%,16%,11
COc1ccc(-n2cc(C(=O)OCc3ccc(F)c(F)c3)c3ccccc3c2=O)cc1,13%,x,1%,x,x
O=C(NCc1ccc2c(c1)OCO2)c1cccc([N+](=O)[O-])c1,-8%,0%,-4%,3%,-2
COc1ccc(N2CCN(C(=O)CCCn3nnnc3CN3CCOCC3)C(C)C2)cc1 (configuration not stated),-21%,3%,-14%,-1%,i
COc1cccc(Nc2nc(C(N)CO)cs2)n1 (configuration not stated),u,-6%,u,-13%,x
CSc1nnc2n(C)c3c(c(=O)n12)C1(CCCC1)Cc1ccccc1-3,26µM*,-9%,u,-11%,1
CCN(CC)c1nc(Oc2ccc(C(=O)OC)cc2)nc(N2CCOCC2)n1,u,-24%,u,-2%,-28
Cc1ccc2nc3c(cc(S(=O)(=O)c4ccccc4)c(=N)n3Cc3ccco3)c(=O)n2c1,u,8%,-29%,18%,-52*
O=C(CSc1nnc(-c2ccccc2)o1)NC1CC1,-4%,14%,19%,3%,-6
CCc1ccc(NC(=O)c2ccc(NC(=O)C3CCCO3)cc2)cc1 (configuration not stated),-22%,0%,3%,-8%,11
CC(Oc1ccc(C#N)cc1)C(=O)N1CC=C(c2ccccc2)CC1 (configuration not stated),u,u,u,u,-61*
O=C(COC(=O)c1ccc(S(=O)(=O)N2CCCC2)cc1)Nc1ccc(N2CCOCC2)cc1,u,-7%,18µM*,16%,31
Cn1nc(C(=O)Nc2nc3ccccc3[nH]2)c2ccccc2c1=O,16µM*,9%,18µM*,12%,-15
N#Cc1ccc(NC(=S)Nc2ccccc2)cc1,15µM*,12%,u,-9%,i
CNc1oc(-c2ccccc2)nc1S(=O)(=O)c1ccc(C)cc1,-28%,-2%,-26%,-2%,-2
OC1(c2ccc3c(c2)CN(Cc2ccco2)CCO3)CCN(c2ccccc2F)CC1,u,x,-1%[9.04 µM],x,x
O=C(Nc1ccc(-c2nc3cccnc3s2)cc1)c1ccco1,13µM*,-9%,u,3%,-23
COc1cc(CN2CCC(Cc3ccccc3)CC2)c([N+](=O)[O-])cc1OC,u,-22%,21µM*,-13%,-7
COC(=O)N1[C@H](C)C=C[C@]1(Cc1ccccc1)C(=O)NCCCNc1ncc(C(F)(F)F)cc1Cl,u,-4%,u,-2%,-6
N#Cc1cccc(NC(=O)c2nc(-c3ccccc3)n(-c3ccccc3)n2)c1,18µM*,-1%,u,-12%,-20
